SMILES strings stand for the structures. In all, about 1,000 compounds went through this assay and about 160 (16%) were called active. The rule behind the calls is not given here. The list shows a part of the results.

Here are results for 6 compounds from PubChem BioAssay AID1275 (Emory University Molecular Libraries Screening Center, 2008).

For the assay, the target named is Neutrophil cytosol factor 1 (Homo sapiens) (UniProt P14598). As to the kind of experiment: p47phox binding inhibitors, dose response, biochemical, NADPH oxidase regulatory subunit, fluorescence polarization (AID 1275). Particulars: at 12.5 µM. (In general: In fluorescence polarisation assays a small probe gives low polarisation when free and higher when bound to something large.)
Sequence of Neutrophil cytosol factor 1 (Homo sapiens) (P14598 whole entry, looked up): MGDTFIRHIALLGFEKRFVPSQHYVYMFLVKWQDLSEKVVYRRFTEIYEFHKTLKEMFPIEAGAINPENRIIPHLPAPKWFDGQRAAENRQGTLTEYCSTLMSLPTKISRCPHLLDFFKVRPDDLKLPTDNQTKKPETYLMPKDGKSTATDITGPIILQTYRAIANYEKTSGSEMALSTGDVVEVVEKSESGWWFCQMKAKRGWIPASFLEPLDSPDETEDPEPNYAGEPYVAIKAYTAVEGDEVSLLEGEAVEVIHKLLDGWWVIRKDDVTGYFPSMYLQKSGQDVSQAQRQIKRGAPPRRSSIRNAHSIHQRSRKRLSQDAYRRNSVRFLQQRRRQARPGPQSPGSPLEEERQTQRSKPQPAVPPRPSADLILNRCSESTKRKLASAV
Regarding `N#CC(C#N)=C1C=C2C=C(N3CCCCC3)CCC2CC1` (stereo unspecified), the percent of control, lower = inhibition was 107 (active).

As for `Cc1ccc(-n2c(C)cc(C3N=C(N)Nc4nc5ccccc5n43)c2C)c(C)c1` (stereo unspecified), the percent of control, lower = inhibition was 66.2 (active).

In the case of `CCN1CCN(Cc2ccc(NC(=O)c3ccc(C)c(NC(=O)c4c[nH]c5cc(C(F)(F)F)ccc5c4=O)c3)cc2C(F)(F)F)CC1`, the percent of control, lower = inhibition is 53.8 (active).

As to `CN(C)c1ccc(/C=C/C(=O)c2cc(Cl)ccc2O)cc1`, the percent of control, lower = inhibition was 50.8 (active).

For `Cc1ccc2cc3c(N)c4c(C)ccc(C)c4nc3nc2c1`, the percent of control, lower = inhibition is 51.8 (active).

Take `CN(C)c1ccc(/C=C(\C#N)C(=O)c2ccccc2)cc1`: the percent of control, lower = inhibition was 69.6 (active).
